Shown are actives, neighbours in structure and some others; about 27% of the full set was active somewhere.
CYP2C9 inhib = blockers of cytochrome P450 2C9 activity – biochemical, luminescence, ADME assay, primary screen. P11712. CYP2C9 Supersomes, luciferin-H conversion. inhibition, % at 5 µM. 96,000 compounds, 20% hits;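 active = blocking of liver enzyme CYP2C9 beyond about 50% at 5 µM, limit read from the data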
sEH inhibitor = soluble epoxide hydrolase inhibitors, primary screen, biochemical, human sEH. Bifunctional epoxide hydrolase 2 (Homo sapiens), P34913. recombinant human sEH enzymatic activity assay. inhibition, % at 2 µM. 91,000 compounds, 0.34% hits. AID 707, 2007; in the data active = inhibition above about 80%
sEH act = soluble epoxide hydrolase activators, primary screen, biochemical, human sEH; activation, % at 2 µM; 91,000 compounds, 0.04% hits; AID 717, 2007; purified human sEH enzymatic activity, activator screen; Bifunctional epoxide hydrolase 2 (Homo sapiens), P34913; in the data active = activation above about 37%
CYP2C9 activ = human CYP2C9 activators, primary screen, biochemical, luminescence | Cytochrome P450 2C9 (Homo sapiens), P11712 | recombinant CYP2C9, luciferin-H conversion; hits give high values; factor 1 = untreated enzyme, 0 = blocked | activation factor at 5 µM | 96,000 compounds, 1.4% hits | AID 1024, 2008;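 active = activation factor of 2 or more for CYP2C9 at a 5 µM dose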;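 note: 0 = sulfaphenazole-blocked wells and 1 = vehicle-only wells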
CYP2C19 act = human CYP2C19 activators, primary screen, biochemical, luminescence. recombinant CYP2C19, luciferin-H EGE luminescence; hits give high values; 0 = fully inhibited enzyme, 1 = untreated enzyme. activation factor at 5 µM. 96,000 tested, under 10 active. Cytochrome P450 2C19 (Homo sapiens), P33261. AID 1025, 2008;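 active = activation factor of at least 2 at 5 µM in the primary screen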;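 note: 0 = wells with 2.5 mM tranylcypromine and 1 = vehicle-only wells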
Target sequence (P33261 whole entry, looked up): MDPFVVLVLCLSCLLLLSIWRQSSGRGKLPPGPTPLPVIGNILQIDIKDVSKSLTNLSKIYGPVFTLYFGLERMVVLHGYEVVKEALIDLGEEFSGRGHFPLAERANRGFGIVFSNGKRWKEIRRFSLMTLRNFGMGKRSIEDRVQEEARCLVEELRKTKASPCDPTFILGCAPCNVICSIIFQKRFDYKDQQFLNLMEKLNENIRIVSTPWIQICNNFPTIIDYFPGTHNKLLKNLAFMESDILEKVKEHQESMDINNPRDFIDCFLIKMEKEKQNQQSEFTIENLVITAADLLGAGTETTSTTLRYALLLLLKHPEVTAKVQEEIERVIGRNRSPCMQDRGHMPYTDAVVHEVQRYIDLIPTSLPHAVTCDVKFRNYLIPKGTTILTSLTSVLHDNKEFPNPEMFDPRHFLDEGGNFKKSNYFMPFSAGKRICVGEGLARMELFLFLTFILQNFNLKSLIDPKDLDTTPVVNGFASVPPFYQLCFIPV
CYP2C19 inhib = blockers of cytochrome P450 2C19 activity – biochemical, luminescence, ADME assay, primary screen. CYP2C19 Supersomes, luciferin-H EGE luminescence, 30 min. P33261. inhibition, % at 5 µM. AID 778, 2007. 96,000 compounds, 21% hits;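 active = CYP2C19 inhibition above a set limit at 5 µM in the primary screen, cut at about 50% in these data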;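 note: plate controls were negative control wells for no effect and 2.5 mM tranylcypromine positive control for full effect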
Starred values were filed as active, the others as inactive; x = no result given.

SMILES	CYP2C9 inhib	sEH inhibitor	sEH act	CYP2C9 activ	CYP2C19 act	CYP2C19 inhib
COC(=O)c1ccccc1S(=O)(=O)Nc1ccc(OC)nc1	23	-10	10	0.8	0.2	85*
CCC(Sc1nnc(-c2ccc(C)c(Cl)c2)n1CC)C(=O)Nc1nccs1 (stereo not drawn)	44	x	x	0.6	0.5	49
O=C(Nc1ccccc1)N(CCCN1CCOCC1)Cc1cc2cc3c(cc2[nH]c1=O)OCCO3	x	5	-5	x	x	x
Cc1ccccc1-c1ccc(C=Nc2c(C)n(C)n(-c3ccccc3)c2=O)o1	-22	-4	6	1.2	0.8	16
CCN(CC)c1ccc(-c2nc3cnccn3c2NC2CCCC2)cc1	98*	2	1	0	0.1	94*
CCC1SC(N)=NC1=O (stereo not drawn)	-27	-1	4	1.3	1.2	-16
Cc1nnc(SCC(=O)NCc2ccccc2)[nH]c1=O	22	-4	2	0.8	0.9	11
O=C(c1cc2ccccn2n1)N1CCN(Cc2ccccc2)CC1	-32	7	-3	1.3	0	96*
CCOC(=O)c1ccccc1NC(=O)COc1ccccc1	-34	1	1	1.3	0.8	16
CN(CC(=O)N1CCc2ccccc21)S(=O)(=O)c1cccc2cccnc12	-12	1	-4	1.1	0.8	18
CC(=O)N1CN(Cc2ccccn2)Cc2c1sc1c2CCCC1	14	2	-2	0.9	0.7	27
CCn1c(COc2ccccc2C)nnc1SCC(=O)CC(=O)Nc1ccccc1OC	-155	-2	1	2.5*	0.6	43
FC(F)(F)c1cc(-c2ccc(Cl)cc2)nc2ncnn12	-10	0	-2	1.1	1.1	-7
O=C(O)CCC(=O)CCC(=O)c1ccccc1	-2	3	-2	1	1	4
Cc1ccsc1/C=C1\CCc2ccccc2C1=O	87*	-4	2	0.1	0.1	93*
O=C(CNC(=O)c1ccc(Br)o1)NCc1ccc2c(c1)OCO2	16	-1	2	0.8	0.9	12
Nc1ccc2nc(SCc3ccc([N+](=O)[O-])cc3)sc2c1	59*	-5	6	0.4	0	97*
O=C(NCCN1CCN(Cc2ccccc2Cl)CC1)Nc1ccccc1	48	-8	11	0.5	1	-1
Clc1ccccc1CSc1nnc(-c2ccccn2)n1Cc1ccco1	7	-21	23	0.9	1	0
CCOc1ccc(C2C=C(c3ccc(F)cc3)Nc3ncnn32)cc1 (stereo not drawn)	59*	2	-1	0.4	0.6	44
Cc1ccc(C2CC(C(F)F)n3ncc(C(=O)Nc4c(C)nn(Cc5c(F)cccc5Cl)c4C)c3N2)cc1 (stereo not drawn)	x	6	-3	x	x	x
COc1ccc(CCNC(=O)CSc2nnc(Cc3csc(N)n3)n2C)cc1OC	51*	8	-9	0.5	1.1	-13
Cc1ccc(C)c(-c2csc(N)c2C(=O)OC(C)C)c1	67*	4	-5	0.3	0.3	69*
CCOc1cc(/C=N\NC(=O)Cc2ccccc2)ccc1OCC(=O)Nc1ccc(C)c(C)c1	46	13	-12	0.5	1.1	-13
Cc1cc(C)c2ccc(C)[n+]([O-])c2c1O	-252	16	-12	3.5*	0.8	16
CN(C)S(=O)(=O)c1cccc(NC(=O)Cn2cnc3ccccc3c2=O)c1	84*	4	-4	0.2	0.6	43
COc1ccc(-c2noc(CCC(=O)Nc3ccc4c(c3)OCCO4)n2)cc1	76*	14	-15	0.2	0.3	66*
CC(C)(C)NC(=O)CSc1nnnn1C(C)(C)C	8	9	-8	0.9	0.8	21
c1ccc(-n2c(SCc3ccncc3)nnc2-c2ccco2)cc1	76*	5	-4	0.2	0.4	59*
Cc1cc(NC(=O)C(C)C)ncc1NC(=O)c1cccc(F)c1	18	-1	4	0.8	0.9	11
